For 38 compounds, growth results are on record in PubChem BioAssay (NCI).

Compounds without any hit were thinned out: in the full panel of roughly 83,000, 20% have a hit.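 How to read the values: 0–100, growth inhibition (40 = 60% inhibited); 0, no net growth; -100 to 0, cell death (-40 = 40% of starting cells died; -100 = all dead).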 Activity calls are given as the source filed them. How the source made its calls: active means growth percent below 10; inactive means the rest.

The test concerns NCI-H460 lung. Nature of the test: NCI-60 one-dose screen, 48 h (100 = growth as untreated, 0 = no growth, -100 = all killed). Conditions: 10 µM unless noted.
With `COc1cc2c(c(OC)c1OC)C(=O)CC(c1cccc(NC(=O)[C@@H](N)CC(C)C)c1)O2` (stereo partly drawn), the growth is 106% (inactive).

As for `CN1CCN(/C(=N\c2sc(-c3ccccc3)nc2-c2ccccc2)c2ccccc2)CC1`, the growth was 42.6% (inactive).

Take `Cc1ccc(-c2nnc3ccc(N/N=C/c4ccccc4)nn23)cc1`: the growth was 68.5% (inactive).

For the compound `COc1ccc(C(=O)/C=C/c2ccccc2Br)cc1S(N)(=O)=O`, the growth is 1.47% (active).

For `CC1=C(C(=O)OCc2ccccc2)C(c2c(O)cc(O)cc2O)n2c(nc3ccccc32)N1` (stereo not drawn), the growth was 29.6% (inactive).

Turning to `CCCCc1c(Nn2cnnn2)no[n+]1[O-]`, the growth is 36.5% (inactive).

Take `CC(C)CSc1nc(NCCc2c[nH]c3ccccc23)c(C#N)c(-c2ccc(Cl)cc2)n1`: the growth was 30.3% (inactive).

For the compound `CN1CCc2c(sc3ncnc(N/N=C/c4ccc(Cl)cc4Cl)c23)C1`, the growth was 10.1% (inactive).

For `N#Cc1c(-c2ccc(Br)cc2)nc2n[nH]c(-c3ccc(Br)cc3)c2c1-c1ccc(F)cc1`, the growth was 106% (inactive).

Regarding `CC(=O)OC[C@@]1(C)C2CC[C@]3(C)C(CC=C4C5CC(C)(C)CC[C@]5(C(=O)Nc5ccc(F)cc5)CC[C@]43C)[C@@]2(C)C[C@@H](OC(C)=O)[C@@H]1OC(C)=O` (stereo partly drawn), the growth was 11.5% (inactive).

Regarding `NS(=O)(=O)c1ccc(N=Nc2c(O)n(CC(=O)Nc3ccccc3Cl)c3ccccc23)cc1`, the growth was 14.5% (inactive).

Consider `CCCCNC(=S)Nc1ccc(OCc2nc3ccccc3[nH]2)cc1`, for which the growth was 69.7% (inactive).

Take `Cc1cc2nc3c4ccccc4n(CCCN(C)C)c3nc2cc1C`: the growth is -25.7% (active).

Consider `COc1cc2c(c(OC)c1OC)C(=O)CC(c1cccc(NC(=O)c3cc(NC(=O)[C@@H](N)CO)ccc3C)c1)O2` (stereo partly drawn), for which the growth is 123% (inactive).

Take `CC(=O)OC[C@@]1(C)C2CC[C@]3(C)C(CC=C4C5CC(C)(C)CC[C@]5(C(=O)Nc5ccc(C)cc5)CC[C@]43C)[C@@]2(C)C[C@@H](OC(C)=O)[C@@H]1OC(C)=O` (stereo partly drawn): the growth is 13.5% (inactive).

With `Cc1ccc(C(=O)CSc2nc3ccc(F)cc3c(=O)n2-c2ccc(Cl)cc2)cc1`, the growth was 22.4% (inactive).

For the compound `COc1ccc(-c2ccnc(SCc3cc4cc(Cl)ccc4[nH]c3=O)n2)cc1`, the growth is 19.6% (inactive).

In the case of `COc1cc(-c2ccc(/C=N/NC(=O)c3[nH]c4ccc(Br)cc4c3-c3ccccc3)o2)cc(OC)c1OC`, the growth was 62.8% (inactive).

Consider `CC1=C(C(=O)OC(C)C)C(c2cccc(O)c2)NC(=S)N1` (stereo not drawn), for which the growth is 110% (inactive).

For `COc1cccc(COc2ccc(NC(=O)Nc3ccc(Cl)c(C(F)(F)F)c3)cc2)c1`, the growth was 17.5% (inactive).

As for `COc1ccc(C(=O)Nc2n[nH]c(Nc3ccccc3)c2C#N)cc1`, the growth was 101% (inactive).

In the case of `O=C(c1ccc(OCCN2CCOCC2)cc1)C1[C@H](c2ccc(Cl)cc2)[C@@H](c2ccccc2)NC12C(=O)Nc1ccc(Cl)cc12` (stereo partly drawn), the growth was 10.1% (inactive).

For the compound `O=C(N=Nc1c(O)[nH]c2ccc([N+](=O)[O-])cc12)c1ccc2nc(-c3ccccc3)[nH]c2c1`, the growth was 100% (inactive).

Turning to `CCN(CC)C(=O)N/C(N)=N/c1nc2ccccc2s1`, the growth is 67% (inactive).

With `Nc1nnc(-c2c[nH]c3ncc(Br)cc23)c(-c2c[nH]c3ccc(F)cc23)n1`, the growth was 25.7% (inactive).

Turning to `O=C(COc1ccc(NC(=O)Nc2ccccc2)cc1)N=Nc1c(O)[nH]c2ccc([N+](=O)[O-])cc12`, the growth was 49.1% (inactive).

Regarding `CC(=O)Nc1ccc(-n2cnc3cc(-c4ccc(O)cc4)ccc32)cc1C(F)(F)F`, the growth is 9.22% (active).

Take `CN(C)CCn1c2ccccc2c2nc3cc4ccccc4cc3nc21`: the growth is -52.1% (active).

On to `COc1cc2oc(-c3cccc(C(=O)Nc4cccc([N+](=O)[O-])c4)c3)cc(=O)c2c(OC)c1OC`, for which the growth was 32.3% (inactive).

On to `Cc1cccc(NC(=O)[C@]23CCC(C)(C)CC2C2=CCC4[C@@]5(C)C[C@@H](O)[C@H](O)[C@@](C)(CO)C5CC[C@@]4(C)[C@]2(C)CC3)c1` (stereo partly drawn), for which the growth is -18.3% (active).

On to `O=C(/C=C/c1cccc(OCc2ccccc2)c1)c1nc2ccccc2[nH]1`, for which the growth is 63% (inactive).

Consider `COc1ccc(N2N=C(c3ccc4c(c3)OCO4)CC2c2cccc(NC(=O)CCNS(=O)(=O)c3ccc(Cl)cc3)c2)cc1` (stereo not drawn), for which the growth is 22.3% (inactive).

Turning to `CN(C)c1ccnc(CNCCSC2(c3ccccc3)c3ccccc3C=Cc3ccccc32)c1`, the growth was -87.4% (active).

For the compound `CC1=C(C(=O)c2ccccc2)C(c2ccc(-n3cncn3)cc2)n2c(nc3ccccc32)N1` (stereo not drawn), the growth is 80.5% (inactive).

With `Cc1cnc(C(=O)NNc2nc3cc(F)ccc3n3c(C(=O)N4CC5CC(C4)N5)ccc23)cn1`, the growth is 9.91% (active).

For the compound `CN(C)CCCNC(=O)c1cc(NC(=O)c2cc(NC(=O)c3ccc(C#Cc4ccccc4)cc3)cn2C)cn1C`, the growth was -28.9% (active).

In the case of `N/C(=N\N=C\c1ccc([N+](=O)[O-])cc1)c1c(N)nc(=S)[nH]c1-c1ccc(Cl)cc1Cl`, the growth was 114% (inactive).

On to `C=C1CCC2C3(C)COC(c4cccc(F)c4)OC3CCC2(C)C1C/C=C1/C(=O)OCC1O` (stereo not drawn), for which the growth is 8.73% (active).
